Records with an inconclusive call do not appear. Calls of active or inactive are those of the source. Calls come from the whole dose curve; as a rule, active = well fitted cell-killing curve with a large enough effect in the repeat runs; inconclusive = weak or mixed curves; inactive = flat fitted curve, though single readings scatter.

The values below come from PubChem BioAssay (Tox21).
% is set by controls: 0 for no effect and ±100 for the full control effect.

The assay is described as follows: qHTS assay to identify small molecule antagonists of the TGF-beta/Smad signaling pathway - cell viability counter screen (AID 1346824). Note: nearly all actives have a fitted effect of over 50% in size. The conditions noted are these: SBE-bla HEK293T viability, CellTiter-Glo luminescence; series mostly up to 76.8 µM; viability change, negative = cytotoxic: at the top concentration. In a few lines:
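Cytotoxicity counter-screen run in the same wells as the beta-lactamase Smad reporter read: CellTiter-Glo luminescence after 30 min at room temperature. HEK 293T SBE-bla cells had 5 hr compound exposure at 37 C with TGF-beta1 (0.25 ng/mL stock).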
On the technique in general: qHTS replaces the single test concentration by a dilution series.
In the case of `CO[Si](CCCCl)(OC)OC`, the “viability change, negative = cytotoxic” value is -2.1% (inactive).

Regarding `c1ccccc1`, the “viability change, negative = cytotoxic” value was 1.68% (inactive).

As for `CCCCC(CC)COC(=O)c1ccccc1` (stereo not given), the “viability change, negative = cytotoxic” value is -3.67% (inactive).

With `COc1ccc(N=Nc2cc(C)c(N=Nc3ccc(S(=O)(=O)O)cc3)cc2OC)cc1`, the “viability change, negative = cytotoxic” value is 10.9% (inactive).

Consider `Cc1ccc2c(c1)c1c3n2CCNC3CCC1` (stereo not given), for which the “viability change, negative = cytotoxic” value is 2.47% [at 35.3 µM] (inactive).

Take `CCCCCCCCCCCCC1CO1` (stereo not given): the “viability change, negative = cytotoxic” value was -1.95% (inactive).

As for `CC(=O)Nc1ncc([N+](=O)[O-])s1`, the “viability change, negative = cytotoxic” value was 0.232% [at 35.3 µM] (inactive).

Consider `C1=C\CC/C=C\CC/1`, for which the “viability change, negative = cytotoxic” value was -11.9% (inactive).

As for `CCCCCN(CCCOC)C(=O)C(CCC(=O)O)NC(=O)c1ccc(Cl)c(Cl)c1` (stereo not given), the “viability change, negative = cytotoxic” value was -0.165% [at 35.3 µM] (inactive).

Consider `CC(=O)/C=C/c1ccco1`, for which the “viability change, negative = cytotoxic” value was 0.693% (inactive).

With `C=CCOCC(O)CCl` (stereo not given), the “viability change, negative = cytotoxic” value is 0.206% (inactive).

`Nc1c(NC/C=C\COc2cc(CN3CCCCC3)ccn2)c(=O)c1=O`: the viability change, negative = cytotoxic was 0.148% [at 15.8 µM] (inactive).

As for `Cc1nc(C)nc(N2C[C@@H](C)N(c3ccnc([C@@H](C)O)n3)[C@@H](C)C2)n1`, the “viability change, negative = cytotoxic” value was 0.0825% [at 35.3 µM] (inactive).

As to `SCCSCCS`, the “viability change, negative = cytotoxic” value is 4.26% (inactive).

Turning to `CCCCCCCCOC(C)=O`, the “viability change, negative = cytotoxic” value was 4.11% (inactive).

With `COCCOCCOCCOC`, the “viability change, negative = cytotoxic” value is 0.911% (inactive).

Regarding `O=C(O)c1c(Cl)ccc(Cl)c1Cl`, the “viability change, negative = cytotoxic” value is 1.31% (inactive).

Regarding `CC1=NN(c2ccc(S(=O)(=O)O)cc2)C(=O)C1N=Nc1ccccc1` (stereo not given), the “viability change, negative = cytotoxic” value was 4.23% (inactive).

As to `Cc1ccc(C(=O)C(=O)O)cc1C`, the “viability change, negative = cytotoxic” value was 15.8% [at 35.3 µM] (inactive).

For `CCCCCCCCCOCC1CO1` (stereo not given), the “viability change, negative = cytotoxic” value is -12.9% (inactive).

For the compound `O=c1[nH]c(=O)c2[nH]c(=O)[nH]c2[nH]1`, the viability change, negative = cytotoxic was 2.42% [at 6.97 µM] (inactive).

In the case of `O=C1NC2NC(=O)NC2N1` (stereo not given), the “viability change, negative = cytotoxic” value was 0.207% (inactive).

Regarding `CCN(Cc1cccc(S(=O)(=O)O)c1)c1ccccc1`, the “viability change, negative = cytotoxic” value is -0.791% (inactive).

For the compound `CCC(C)(C)C1CCC(=O)CC1`, the “viability change, negative = cytotoxic” value was -2.34% (inactive).

On to `CCCCCC1Nc2cc(C(F)(F)F)c(S(N)(=O)=O)cc2S(=O)(=O)N1` (stereo not given), for which the “viability change, negative = cytotoxic” value is 1.44% [at 35.3 µM] (inactive).
